The structures appear in SMILES notation. Where “and” joins values, the source holds several entries; their conditions need not be identical. Equal values may be shown once. Unmarked numbers belong to inactive results. Inconclusive results are not listed. Some structures have more than one record in an assay (separate samples or runs), and their calls can disagree. Calls of active or inactive are those of the source. Unless noted, the call rests on the fitted dose curve; in most records, active means well fitted curve in the direction sought with a large enough effect; inconclusive means small, poorly fitted or top-dose-only effect, or another doubt; inactive means no such curve, though single readings can be large; an effect the other way counts as inactive or inconclusive.

Assay [1] has as its system Tov-21-G. The assay is described as follows: Primary qHTS to identify gynecologic anti-cancer compounds using libraries of approved drugs and bioactive compounds (AID 1345084). Further: nearly all actives have a fitted effect of over 55% in size. Further: potency means the concentration at half of the fitted maximal effect. The conditions noted are these: Gynecologic cancer cell panel viability, ATPlite luminescence, 48 h; series mostly up to 57.5 µM. In short, it runs like this:
(§1)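 Cells, 1,000 per well, plated 16 h, then exposed 48 h at 37 C to compounds. Viability by ATPlite luminescence after 15 min at room temperature.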
(In general: In qHTS, concentration-response curves come from the screen itself.)

Assay [2] relates to Tov112D. The assay is described as above. The settings on record: Gynecologic cancer cell panel viability, ATPlite luminescence, 48 h; series mostly up to 57.5 µM. In short, it runs like this:
as §1
In general terms: ATP-based viability assays read luminescence as a measure of living cells.

Assay [3] in a line: Drug repurposing screens with cells derived from glioblastoma tumor samples (AID 1345199). Further: nearly all actives have a fitted effect of over 40% in size. Further: potency means the concentration at half of the fitted maximal effect. On activity, negative = cell killing: on the % scale 0 is the no-effect control and ±100 the full control effect. The settings on record: GBM patient neurospheres viability, ATP luminescence, 48 h. Summed up: (§2)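 Four patient lines of CD133+ GBM neurospheres were screened at several concentrations; hits were retested in those lines plus three slower-growing GBM lines, using 48-hour treatment and ATP-based viability.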

The test system of assay [4] is astro. The description is as above. The settings on record: viability, ATP luminescence, 48 h; series mostly up to 45.9 µM. Summed up: as §2
For assay [5], the target named is Nuclear receptor subfamily 1 group I member 2 (Rattus norvegicus) (UniProt Q9R1A7). The assay is described as follows: qHTS assay for small molecule activators of the rat pregnane X receptor (rPXR) signaling pathway (AID 651751; call rule not given here; further: 0% is about no effect). The settings on record: rPXR reporter cells, luciferase (One-Glo), 24 h.
Setting [6] is: at 45.9 µM (top of the series), tumour line B.
Where [7] appears, read: at 45.9 µM (top of the series), tumour line D.
Where [8] appears, read: at 46.1 µM (top of the series), tumour line C.
Setting [9] is: at 20 µM (top of the series), tumour line C.
Setting [10] is: at 21.2 µM (top of the series), tumour line B.
[11] abbreviates: at 21.2 µM (top of the series), tumour line D.

Nuclear receptor subfamily 1 group I member 2 (Rattus norvegicus), sequence (Q9R1A7 whole entry, looked up): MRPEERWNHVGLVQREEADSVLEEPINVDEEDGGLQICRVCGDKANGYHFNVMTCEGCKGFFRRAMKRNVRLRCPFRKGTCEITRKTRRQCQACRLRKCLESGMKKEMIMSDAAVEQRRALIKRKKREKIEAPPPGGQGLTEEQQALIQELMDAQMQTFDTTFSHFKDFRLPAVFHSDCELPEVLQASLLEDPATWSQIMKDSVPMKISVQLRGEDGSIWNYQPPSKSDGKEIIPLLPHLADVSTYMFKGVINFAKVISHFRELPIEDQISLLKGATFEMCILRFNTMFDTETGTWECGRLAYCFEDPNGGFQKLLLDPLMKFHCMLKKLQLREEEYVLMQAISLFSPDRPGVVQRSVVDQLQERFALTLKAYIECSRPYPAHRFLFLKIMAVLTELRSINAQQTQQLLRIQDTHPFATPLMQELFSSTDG

Regarding `C[N+]1(C)[C@@H]2CC(OC(=O)[C@H](CO)c3ccccc3)C[C@H]1[C@@H]1O[C@@H]12` (stereo partly drawn), the Potency result in assay [1] and in assay [2] was “inactive” throughout.

Turning to `COC(=O)Nc1nc2ccc(C(=O)C3CC3)cc2[nH]1`, the Potency is 1.41 µM (active) in assay [1] and 1.58 µM (active) in assay [2].

As for `CCCCN(CC)c1nc(C)nc2c1c(C)cn2-c1c(C)cc(C)cc1C`, the Potency entry in assay [1] and in assay [2] was “inactive” in each case.

With `CO[C@@]1(NC(=O)Cc2cccs2)C(=O)N2C(C(=O)O)=C(COC(N)=O)CS[C@@H]21`, the Potency entry in assay [1] and in assay [2] was “inactive” throughout. Moreover, the activity, negative = cell killing in assay [3] (setting [6]) was 3.39% and 0.545%; in assay [3] (setting [7]), -2.17% and -11.4%; in assay [3] (setting [8]), -9.41% and -2.11%.

Regarding `CC(C(=O)O)c1ccc(C(=O)c2ccccc2)s1` (stereo not drawn), the Potency entry in assay [1] and in assay [2] was “inactive” in each case. For the same compound, the activity, negative = cell killing in assay [3] (setting [9]) is -11.8%; in assay [3] (setting [10]) it was -9.92%; in assay [3] (setting [11]), 4.8%.

In the case of `O=C(Nc1ccc2[nH]ncc2c1)C1CCC1`, the Potency entry in assay [1] and in assay [2] was “inactive” each time.

As for `CNC(=O)c1c(I)c(NC(=O)CCCCC(=O)Nc2c(I)c(C(=O)O)c(I)c(C(=O)NC)c2I)c(I)c(C(=O)O)c1I`, the Potency result in assay [1] and in assay [2] was “inactive” each time.

Take `Cc1ccc(O)c(-n2nc3ccccc3n2)c1`: the Potency result in assay [1] and in assay [2] was “inactive” in each case. Further, the activity, negative = cell killing in assay [3] (setting [6]) is -17.2%; in assay [3] (setting [7]), -17.5%; in assay [3] (setting [8]), -2.87%.

For `O=C(CCN1CCN(CCO)CC1)N1c2ccccc2Sc2ccc(C(F)(F)F)cc21`, the Potency result in assay [1] and in assay [2] was “inactive” throughout. Besides, the activity, negative = cell killing in assay [3] (setting [6]) was -17.6%. Besides, the Potency in assay [3] (tumour line A) is 11.2 µM (active).

Consider `O=C(Nc1ccc2c(c1)CCN(Cc1ncn[nH]1)C2)c1ccccc1-c1ccc(C(F)(F)F)cc1`, for which the Potency result in assay [1] and in assay [2] was “inactive” each time.

Turning to `Fc1ccc2[nH]c(CN3CCN(c4ccccn4)CC3)cc2c1`, the Potency entry in assay [1] and in assay [2] was “inactive” in each case.

As for `COc1cc(NC(C)CCCN)c2ncccc2c1` (stereo not drawn), the Potency entry in assay [1] and in assay [2] was “inactive” throughout. Further, in assay [3] (setting [9]), the activity, negative = cell killing was 6.33%. Also, the Potency in assay [3] (tumour line A) was 10 µM (active).

With `CCNC(=O)[C@H]1O[C@@H](n2cnc3c(N)nc(NCCc4ccc(CCC(=O)O)cc4)nc32)[C@H](O)[C@@H]1O`, the Potency result in assay [1] and in assay [2] was “inactive” in each case.

`COC(=O)C1=C(C)NC(C)=C(C(=O)OCC(C)=O)C1c1ccccc1[N+](=O)[O-]` (stereo not drawn): the Potency entry in assay [1] and in assay [2] was “inactive” each time.

With `CN1CCN(c2cc3c(nn2)Oc2ccccc2N3C)CC1`, the Potency result in assay [1] and in assay [2] was “inactive” in each case. Also, the activity, negative = cell killing in assay [3] (setting [6]) was -7.46%. Also, the Potency in assay [3] (tumour line A) is 11.2 µM (active).

Take `CN(CCCOc1ccc(Cc2ccccc2)cc1)CCC(=O)O`: the Potency result in assay [1] and in assay [2] was “inactive” each time.

On to `CS(=O)(=O)c1ccc(-n2nc(C(F)(F)F)cc2-c2ccc(F)cc2)cc1`, for which the Potency entry in assay [1] and in assay [2] was “inactive” in each case.

Take `Cc1c(C(=O)O)c(O)cc2c1C(=O)c1c(O)c([C@@H]3O[C@H](CO)[C@@H](O)[C@H](O)[C@H]3O)c(O)c(O)c1C2=O`: the Potency entry in assay [1] and in assay [2] was “inactive” each time. Moreover, the activity, negative = cell killing in assay [3] (setting [6]) was -25.2%; in assay [3] (setting [7]), -27.3%; in assay [3] (setting [8]), 21.4%.

For `CCNc1nc2c(ncn2[C@H]2C[C@H](O)[C@@H](CO)O2)c(=O)[nH]1`, the Potency result in assay [1] and in assay [2] was “inactive” throughout.

Regarding `NS(=O)(=O)c1ccc(-n2nc(C(F)(F)F)cc2-c2ccc(Cl)cc2)cc1`, the Potency result in assay [1] and in assay [2] was “inactive” throughout.

With `Cc1c(Nc2ncccc2C(=O)O)cccc1C(F)(F)F`, the Potency entry in assay [1] and in assay [2] was “inactive” in each case. Besides, the values for the activity, negative = cell killing in assay [3] (setting [9]), in assay [3] (setting [10]) and in assay [3] (setting [11]) were -8.1%, -18.2% and -22.5%, respectively.

As for `O=C(CS)Nc1ccccc1`, the Potency result in assay [1] and in assay [2] was “inactive” each time. Further, the activity, negative = cell killing in assay [3] (setting [8]) is -39.6%. Further, the Potency in assay [3] (tumour line D) was 12.6 µM (active).

As to `CCCCCCCCCCCCOCCO`, the Potency result in assay [1] and in assay [2] was “inactive” in each case.

`NC(=O)C(c1ccccc1)(c1ccccc1)[C@@H]1CCN(CCc2ccc3c(c2)CCO3)C1`: the Potency entry in assay [1] and in assay [2] was “inactive” throughout.

Turning to `COC(=O)C1=C(C)NC(C)=C(C(=O)OCC(C)C)C1c1ccccc1[N+](=O)[O-]` (stereo not drawn), the Potency entry in assay [1] and in assay [2] was “inactive” throughout. The activity, negative = cell killing in assay [3] (setting [8]) is -13.4%. Also, the Potency in assay [3] (tumour line A) is 10 µM (active); in assay [3] (tumour line D), 14.1 µM (active).

For the compound `CCCCCCCC/C=C/C(=O)O`, the Potency result in assay [1] and in assay [2] was “inactive” in each case.

With `c1ccc(CCNc2nc(-c3ccccc3)cs2)cc1`, the Potency entry in assay [1] and in assay [2] was “inactive” throughout. The activity, negative = cell killing in assay [3] (setting [6]) is -22.5%. In addition, the Potency in assay [3] (tumour line A) is 14.1 µM (active).

Regarding `O=C(O)Cc1ccc2c(c1)C(=O)c1ccccc1CO2`, the Potency entry in assay [1] and in assay [2] was “inactive” in each case.

Turning to `O=C(O)CC1CC(c2ccccc2)=NO1` (stereo not drawn), the Potency entry in assay [1] and in assay [2] was “inactive” each time.

As for `O=[N+]([O-])c1ccc(CNc2nc(NCc3cccc(C(F)(F)F)c3)nc3nc[nH]c23)cc1`, the Potency entry in assay [1] and in assay [2] was “inactive” each time.

Regarding `COc1ccc(/C=C/C(=O)Nc2ccccc2C(=O)O)cc1OC`, the Potency entry in assay [1] and in assay [2] was “inactive” throughout.

In the case of `CC(C)(C)c1nnc(NS(=O)(=O)c2ccc(N)cc2)s1`, the Potency result in assay [1] and in assay [2] was “inactive” throughout.

For `CCCCCCOc1ccccc1C(N)=O`, the Potency result in assay [1] and in assay [2] was “inactive” each time. In assay [3] (setting [8]), the activity, negative = cell killing was -6.65%. Further, the Potency in assay [3] (tumour line A) was 14.1 µM (active).

On to `CC1(C)[C@@H](O)CC[C@]2(C)[C@H]3C(=O)C=C4[C@@H]5C[C@@](C)(C(=O)O)CC[C@]5(C)CC[C@@]4(C)[C@]3(C)CC[C@@H]12`, for which the Potency result in assay [1] and in assay [2] was “inactive” in each case. Also, the activity, negative = cell killing in assay [3] (setting [6]) is -26.1% and -10.2%; in assay [3] (setting [7]) it was 9.17% and -11.9%; in assay [3] (setting [8]) it was -0.581% and -19.2%.

`O=Cc1ccc(O)c(O)c1O`: the Potency entry in assay [1] and in assay [2] was “inactive” throughout.

`COc1ccnc2c1CCCCC2S(=O)c1nc2ccccc2[nH]1` (stereo not drawn): the Potency entry in assay [1] and in assay [2] was “inactive” throughout.

With `CCCOC(=O)c1ccc(O)cc1`, the Potency result in assay [1], in assay [2] and in assay [4] was “inactive” each time. The activity, negative = cell killing in assay [3] (setting [6]) is -2.89%; in assay [3] (setting [7]) it was -17.2%; in assay [3] (setting [8]), -7.69%; in assay [3] (at 91.6 µM (top of the series), tumour line B), -21%; in assay [3] (at 91.6 µM (top of the series), tumour line D) it was -29.2%; in assay [3] (at 99.2 µM (top of the series), tumour line C), -27.8%. The Potency in assay [3] (tumour line A) was 35.5 µM (active). Further, the max response in assay [5] was -2.03% and 0.0614% and -3.63%.

Regarding `CC1(C)S[C@@H]2[C@H](NC(=O)[C@H](NC(=O)N3CCN(S(C)(=O)=O)C3=O)c3ccccc3)C(=O)N2[C@H]1C(=O)O`, the Potency result in assay [1], in assay [2] and in assay [4] was “inactive” in each case. Moreover, the activity, negative = cell killing in assay [3] (setting [6]) is -6.53%; in assay [3] (setting [7]), -7.16%; in assay [3] (at 46 µM (top of the series), tumour line A), -8.92%; in assay [3] (setting [8]), -22.9%.

The values are drawn from PubChem BioAssay (NCATS).
